Experimental findings from PMC5540273 (PLoS ONE, 2017) are described below.
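Also: KINOMEscan kinase panel screen.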

This assay concerns EPHA7. The conditions noted are these: concentration: 1 μM, replicates: in singlicate; n = 1.
As to `Cc1ccc(C(=O)Nc2ccc(Nc3ccnc4cc(-c5nccs5)ccc34)cc2O)cc1.Cl` [GW494702], the “%Inh” value was 0%.
In the case of `CC(C)c1nc(-c2cccc(NS(=O)(=O)c3c(F)cccc3F)c2F)c(-c2ccnc(Nc3ccc(N4CCOCC4)nc3)n2)s1` [GSK2008607], the “%Inh” value turned out to be 0%.
The result for `Cl.c1ccc(-c2ccc3c(Nc4ccc5[nH]ccc5c4)ccnc3c2)nc1` [GW440138] reads 3%; that for `Nc1ncc(-c2cccnc2)c2scc(-c3ccc4c(c3)CCN4C(=O)Cc3ccccc3)c12` [GSK683281], 19%.
In the case of `COc1cc(Nc2nccc(-c3c(-c4cccc(NC(=O)c5c(F)cccc5F)c4)nn4ccccc34)n2)cc(OC)c1OC` [GSK323521] it was 15%.
In the case of `CCc1ccc(-c2ccc3c(c2)-c2c(cnn2C)S(=O)(=O)N3C)cc1` it was 0%.
As for `COC(=O)Nc1nc2cc(Oc3ccc(NC(=O)Nc4cc(C(F)(F)F)ccc4F)cn3)ccc2[nH]1.Cl.Cl` [GW681170], the “%Inh” value is listed as 82%.
For the compound `Cc1occc1-c1ncc(OC[C@@H](N)Cc2c[nH]c3ccccc23)cc1-c1ccc2[nH]nc(C)c2c1.O=C(O)C(F)(F)F` [GSK682037], the “%Inh” value was 6%.
Consider `O=C(Nc1cccc(Oc2ccc3nc(NC(=O)C4CC4)cn3n2)c1)c1ccccc1C(F)(F)F`, for which the “%Inh” value is recorded as 0%.
Turning to `CSc1cccc2c(-c3ccncn3)c(-c3ccc(F)cc3)nn12` [GW514786], the “%Inh” value was 9%.
For `COc1cc(Nc2ncc3c(C)nc(-c4cc5ccccc5[nH]4)n3n2)cc(OC)c1OC` [GW869516], the “%Inh” value is 0%.
In the case of `O=C(Nc1cccc(-c2nn3ccccc3c2-c2ccnc(Nc3cccc(C(F)(F)F)c3)n2)c1)c1c(F)cccc1F` [GSK292658], the “%Inh” value is given as 0%.
In the case of `CNC(=O)c1ccccc1Nc1nc(Nc2ccc(N3CCOCC3)cc2)ncc1Cl.Cl` [GSK1576028] it was 88%; in that of `Cl.c1ccc(-c2ccc3c(Nc4ccc5[nH]ncc5c4)ccnc3c2)nc1` [GW440137], 0%.
The result for `Cl.Cl.NCC(NC(=O)c1cc(-c2ccccc2)c(-c2ccnc3[nH]ccc23)s1)c1ccccc1` (stereo not shown) [GSK1321561] reads 11%.
In the case of `COc1cc2c(cc1OCCN1CCNCC1)ncc1c3ccc(C#N)cc3[nH]c21` it was 0%; in that of `CCn1c(-c2nonc2N)nc2c(C#CC(C)(C)O)ncc(OCCCCN)c21.O=C(O)C(F)(F)F.O=C(O)C(F)(F)F` [GSK507274], 0%; in that of `COc1cc(Nc2nccc(-c3c(-c4cccc(NC(=O)c5c(F)cccc5F)c4)nn4ncccc34)n2)cc(OC)c1OC` [GSK327238], 9%.
Take `COc1cc(Nc2nccc(N3CCC(NC(=O)Nc4cccc(C(C)=O)c4)C3)n2)cc(OC)c1OC` (stereo not shown) [GSK1379753]: the “%Inh” value is 11%.
The result for `CN(C)S(=O)(=O)c1cc(-c2ccc3nccc(-c4cccc(S(N)(=O)=O)c4)c3c2)cnc1N` [GSK1669921] reads 15%; that for `COCCOCCOc1cc2ncc3c4ccc(C#N)cc4[nH]c3c2cc1OC`, 11%; that for `Nc1n[nH]c2cnc(-c3ccccc3)cc12` [SB-642124], 65%.
The result for `CN1CCN(CCCNc2nccc(-c3c(-c4ccc(F)cc4)nn4cc(C(F)(F)F)ccc34)n2)CC1` [GW621581] reads 0%.
In the case of `Nc1ncnc2c1nc(-c1ccccc1)n2-c1ccccc1` [SKF-97293], the “%Inh” value is listed as 0%.
The result for `Cl.NC(=O)c1cccc(Nc2nccc(Nc3ccc(Oc4c(Cl)cccc4Cl)c(Cl)c3)n2)c1` [GW659009] reads 0%; that for `Cc1ccc(F)c(C(=O)Nc2cccc(-c3nn4ccccc4c3-c3ccnc(Nc4cccc(F)c4)n3)c2)c1F` [GSK361061], 41%; that for `COc1cccc(-c2ccc3c(NC(=O)C4CC4)n[nH]c3n2)c1` [SB-710903], 16%.
Consider `CC(=O)N1CCN(c2ccc(Nc3nccc(-c4sc(C(C)C)nc4-c4cccc(NS(=O)(=O)c5cccc(Cl)c5)c4)n3)cn2)CC1` [GSK1660437], for which the “%Inh” value was determined as 0%.
The result for `C[C@@H]1CC[C@@H](C(=O)Nc2ccccc2)CN1c1cc(-c2ccc3c(N)n[nH]c3c2)nc(N)n1` [GSK2286062] reads 0%.
The result for `Clc1ccc(-c2nn3ncccc3c2-c2ccnc(Nc3ccc4c(c3)OCCO4)n2)cc1` [GW829116] reads 35%; that for `Cc1ccc(C(=O)N2CC[C@@H](O)C2)cc1-n1c(C)cc(OCc2ccc(F)cc2F)c(Br)c1=O`, 0%.
